The values below come from PubChem BioAssay AID629 (Emory University Molecular Libraries Screening Center, 2007).

Structures are written as SMILES. Hit rate of the full screen: of about 86,000 compounds, about 1,400 (1.6%) were called active. Many of the other results were omitted from the sample, so actives are more common in it than they were. Values without a mark were called inactive. Cut-off read from the data, not from the text of the source: active = inhibition above about 50%; inactive = the rest.

In this test the target is Estrogen receptor (Homo sapiens) (UniProt P03372). Put plainly: ERα–SRC-1 coactivator interaction inhibitors, primary screen, biochemical, TR-FRET, ERα LBD, estradiol-bound (AID 629).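 Note: 0% = receptor plus peptide control and 100% = peptide only without receptor.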 The note with it: TR-FRET ER-alpha LBD / SRC-1 peptide, at 25.6 µM, stronger effect = higher value.
Chain of Estrogen receptor (Homo sapiens) (P03372 whole entry, looked up, the tested form may be a part): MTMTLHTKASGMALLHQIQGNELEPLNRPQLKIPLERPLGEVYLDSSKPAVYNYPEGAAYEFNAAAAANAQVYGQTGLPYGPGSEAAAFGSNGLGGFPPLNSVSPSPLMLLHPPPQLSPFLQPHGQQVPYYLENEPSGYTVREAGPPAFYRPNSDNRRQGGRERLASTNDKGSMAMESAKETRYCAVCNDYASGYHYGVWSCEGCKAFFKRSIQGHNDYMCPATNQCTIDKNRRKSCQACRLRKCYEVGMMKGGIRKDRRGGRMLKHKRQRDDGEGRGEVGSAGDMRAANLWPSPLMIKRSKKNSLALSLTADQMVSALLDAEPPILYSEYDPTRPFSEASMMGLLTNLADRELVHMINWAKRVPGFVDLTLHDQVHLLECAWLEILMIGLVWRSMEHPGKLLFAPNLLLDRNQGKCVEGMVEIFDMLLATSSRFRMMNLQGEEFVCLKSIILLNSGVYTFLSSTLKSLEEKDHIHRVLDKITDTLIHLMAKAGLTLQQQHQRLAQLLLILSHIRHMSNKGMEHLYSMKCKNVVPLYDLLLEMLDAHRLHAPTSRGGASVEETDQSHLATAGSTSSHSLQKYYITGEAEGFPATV
On to `CCN1CCN(C(c2cccnc2)c2cc(Cl)c3cccnc3c2O)CC1` (centres undefined), for which the inhibition (as a rule, the drop in the measured response relative to a control, in per cent) is 65.6% [fluorescence artefact?] (active).
As for `COc1ccc(S(=O)(=O)Nc2ccc(F)cc2)c(C)c1C`, the figure is 10.1%; as for `O=C(Nc1nc(-c2ccncc2)cs1)C1COc2ccccc2O1` (centres undefined), 1.84%; as for `O=C(NCCN1CCN(Cc2ccccc2)CC1)c1cc2c(=O)[nH]c3ccccc3c2s1`, 24.2%.
As for `CCOc1ccc(S(=O)(=O)NCCSc2ccccc2)cc1`, the figure is 0.2%.
The value for `O=C(COC(=O)C12CC3CC(CC(C3)C1)C2)NCc1ccco1` was 21%; that for `CNC(=O)c1c(NC(=O)c2ccc(S(=O)(=O)N3CCOCC3)cc2)sc2c1CCC2` was 94.5% [fluorescence artefact?] (active); that for `O=C(Nc1ccc2nc3n(c(=O)c2c1)CCCCC3)c1ccccc1Cl` was 1.87%.
Take `CC1(c2ccccc2Cl)NC(=O)N(CC(=O)NC(=O)NCc2ccco2)C1=O` (centres undefined): the inhibition is 9.78%.
The value for `CCOC(=O)N1CCN(C(c2cccnc2)c2ccc3cccnc3c2O)CC1` (centres undefined) was 53.3% [fluorescence artefact?] (active); that for `O=c1nc2s/c(=C\c3ccco3)c(=O)n2nc1Cc1ccccc1` was 28.7%.
As to `Cc1cccn2c(=O)c(/C=C(\C#N)S(=O)(=O)c3ccc(Cl)cc3)c(N3CCC(C(N)=O)CC3)nc12`, the inhibition was -0.02%.
The value for `CS(=O)(=O)N(CC(=O)N1CCN(Cc2ccc3c(c2)OCO3)CC1)c1ccc2c(c1)OCO2` was 2.04%; that for `Cc1ccc(C(=O)COc2cccc(NC(=O)c3ccco3)c2)cc1` was 6.84%.
The value for `O=C1CCCc2nn(-c3ccccc3)nc21` was -5.5%; that for `COCCCn1c(Cc2csc(Nc3cccc(Cl)c3)n2)nnc1SCC(=O)OC1CCCCC1` was 67.4% [fluorescence artefact?] (active).
For `Cc1nc2c(c(=O)n1Cc1ccco1)c1nc3ccccc3nc1n2Cc1ccccc1`, the inhibition was 79.5% (active).
As for `CC(C)(C)c1ccc(C(=O)NCC(=O)OCN2C(=O)c3ccccc3C2=O)cc1`, the figure is 0.65%.
The value for `NC1=NC(=O)C2(COC(c3ccccc3Cl)OC2)S1` (centres undefined) was -0.98%.
As for `CCOc1cc(N2CCOCC2)c(OCC)cc1NC(=O)COC(=O)[C@H](Cc1c[nH]c2ccccc12)NC(C)=O`, the figure is -11.8%; as for `COc1ccc(N2CCN(C(=O)CSc3nc4cc(OC)c(OC)cc4cc3C#N)CC2)cc1`, 51.1% [fluorescence artefact?] (active).
Consider `COc1ccc(-c2nc3ccccc3n2CCC(C)C)cc1OC`, for which the inhibition is 0.74%.
Turning to `CCOc1cc(C(=O)Nc2c(C)ccc3nsnc23)cc(OCC)c1OCC`, the inhibition is 8.18%.
The value for `COc1ccc(C2CC(c3cccs3)=Nc3ccccc3S2)cc1OC` (centres undefined) was 15.7%; that for `CCOc1cccc(-c2nn3c(-c4ccccn4)nnc3s2)c1` was 2.04%.
As for `CCS(=O)(=O)c1ccc2oc(SCC(=O)N3c4ccccc4CC3C)nc2c1` (centres undefined), the figure is 14%.
As to `O=C(CN1C(=O)CC(c2ccccc2)=Nc2ccccc21)NC1CCCCC1`, the inhibition is -6.54%.
As to `N#Cc1c(NC(=O)CSc2nc3ccccc3c(=O)n2Cc2ccco2)sc2c1CCCC2`, the inhibition was 61.9% [fluorescence artefact?] (active).
The value for `Cc1cc(=O)oc2cc(OCC3CC(c4ccccc4Cl)=NO3)ccc12` (centres undefined) was 3.5%; that for `Cc1ccc(Nc2nnc(SCc3ccccc3)s2)cc1` was -0.81%; that for `CC1Cc2ccccc2N1C(=O)CSc1nc2ccccc2o1` (centres undefined) was -8.05%.
As to `COc1cc(-c2nc(-c3ccncc3)no2)cc(OC)c1OC`, the inhibition was -8.51%.
As for `CC(=O)Nc1cccc(Oc2cc(C#N)c(C#N)cc2N2CCOCC2)c1`, the figure is 8.98%.
The value for `O=S(=O)(NCC1OCCc2ccccc21)c1ccccc1` (centres undefined) was -3.46%.
